An excerpt weighted towards active compounds, which were near 2.3% of everything screened.
Tau fluor cs: counter-screen for tau fibril formation inhibitors | tau K18 P301L Alexa594 fluorescence, heparin fibrillization | Potency, µM (titrated, usually from 57.7 µM), for the others: at the highest dose activity change, negative = decrease | hit rate 0.93% among 280,000 | AID 1463; further: potency means the concentration at half of the fitted maximal effect; nearly all actives have a fitted effect of over 55% in size
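Human tau K18 P301L (15 uM unlabeled, 0.24 uM Alexa 594-labeled) in 100 mM sodium acetate pH 7 with 20 uM heparin, 6 hr at 37 C. ThT 30 uM added, 1 hr ambient; Alexa 594 FP and total fluorescence read at 555/632 nm.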
FBPA coupling cs: inhibits coupling enzyme system, counter-screen for aldolase hits; activity change, negative = inhibition, % at 58.2 µM, hits read low; hit rate 0.67% among 290,000; AID 2472; coupling enzyme system counterscreen, AmpLite Red fluorescence; in the data active means activity change below about -30%
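Coupling enzymes only (glyceraldehyde-3-phosphate) + compound, at 57.5 uM final, 10 min RT; add substrate/coupling/AmpLite Red mix, 20 min RT; fluorescence ex 525/em 598 nm. Actives flag coupling-system interference.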
USP1 inh: blocks the human USP1/UAF1 deubiquitinase complex; O94782; AID 743255; recombinant USP1/UAF1, Ub-Rhodamine cleavage fluorescence; hit rate 0.23% among 390,000; Potency, µM (highest dose often 57.1 µM), for inactives: at the highest dose activity change, negative = inhibition, most hits filed as inhibitors; further: potency means the concentration at half of the fitted maximal effect; nearly all actives have a fitted effect of over 60% in size
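Step one: compound is pinned into 1nM USP1/UAF1 in HEPES pH 7.8 buffer with TCEP. Step two: 15 min room-temperature incubation. Step three: Ub-Rho (150nM final) starts cleavage, tracked by fluorescence over six one-minute reads.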
Tau fibril FP: tau fibrillization inhibition (FP) | P10636 | K18 P301L tau heparin fibrillization, Alexa594 FP, 6 h | Potency, µM (doses to about 57.7 µM), for the others: at the top dose activity, negative = inhibition, actives largely listed as inhibitors | hit rate 0.39% among 280,000 | AID 1468; further: potency means the concentration at half of the fitted maximal effect; nearly all actives have a fitted effect of over 55% in size
Target sequence (P10636 561-689 P618L limits assumed): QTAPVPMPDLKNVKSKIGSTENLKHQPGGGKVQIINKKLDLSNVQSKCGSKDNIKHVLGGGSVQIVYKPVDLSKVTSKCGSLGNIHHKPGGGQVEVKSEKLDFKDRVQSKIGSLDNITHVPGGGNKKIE
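K18 P301L tau (15 uM unlabeled/0.24 uM Alexa 594-labeled, final) + compound + heparin 20 uM final; 100 mM NaOAc pH 7; 6 hr 37 C; ThT 30 uM final added, 1 hr RT; FP ex 555/em 632 nm.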
Tau ThT inhib: tau fibrillization inhibition (ThT binding); P10636; recombinant tau K18 P301L (four-repeat tau fragment), heparin-induced fibrillization, ThT fluorescence; Potency, µM (highest dose often 57.4 µM), for inactives: at the highest dose activity, negative = inhibition, most hits filed as inhibitors; hit rate 2.1% among 270,000; AID 1460; further: potency means the concentration at half of the fitted maximal effect; nearly all actives have a fitted effect of over 55% in size
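Heparin-induced fibrillization of the P301L-mutant K18 repeat-domain fragment of human tau was followed by ThT binding in quantitative high-throughput format.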
Active calls of the source: *; ? = inconclusive; · = no result given; ! = a repeat was not active; [ ] = remark or other dose. Unless noted, the call rests on the fitted dose curve; in most records, active means well fitted curve in the direction sought with a large enough effect; inconclusive means small, poorly fitted or top-dose-only effect, or another doubt; inactive means no such curve, though single readings can be large; an effect the other way counts as inactive or inconclusive. On the % scale 0 is the no-effect control and ±100 the full control effect.

SMILES	Tau fluor cs	FBPA coupling cs	USP1 inh	Tau fibril FP	Tau ThT inhib
CC(=O)OC1CC[C@@]2(C)C3CC(=O)[C@]4(C)C(C(C)=O)=CCC4C3CC[C@H]2C1 (stereo partly specified)	-14.2%	5.1	·	1.5%	?
CN(C)C(=S)SSC(=S)N(C)C	-18.5%	-44.8*!	?	?	?
Oc1cccc2nc3ccccc3nc12	-21.2%	-23.9	-20.6%	-10.8%	15.8µM*
O=c1[nH]c(O)c(N=Nc2ccc3c(c2)OCCO3)c(=O)[nH]1	-7.8%	-0.7	?	11.0%	5.62µM*
CC(C)=CCCC1(C)C=Cc2c(O)c3c(c(CC=C(C)C)c2O1)OC12C(=CC4CC1C(C)(C)OC2(C/C=C(/C)C(=O)O)C4=O)C3=O (stereo unspecified)	-15.8%	-0.7	·	?	22.4µM*
CCN(CC)c1ccc(N=Cc2c(O)n(-c3ccccc3)c(=O)[nH]c2=O)cc1	?	-10.5	?	-13.5%	·
CCc1ccc(Nc2nc3c(S(=O)(=O)c4ccc(C)cc4)nnn3c3ccsc23)cc1	-28.6%	·	-8.0%	?	11.4%
CC1CC2CCC(O2)C(C)C(=O)OC(C)CC2CCC(O2)C(C)C(=O)OC(C)CC2CCC(O2)C(C)C(=O)OC(C)CC2CCC(O2)C(C)C(=O)O1 (stereo unspecified)	·	0.0	·	·	·
O=c1[nH]c(O)c(N=Nc2cccc(S(=O)(=O)N3CCOCC3)c2)c(=O)[nH]1	-9.0%	3.1	-15.4%	-3.8%	-6.3%
Cc1cc(C)cc(-n2c(O)c(C=Nc3ccc(N4CCOCC4)cc3)c(=O)[nH]c2=S)c1	-7.6%	0.7	-20.5%	6.4%	?
O=C(N/N=C/c1c(O)n(C2CCCCC2)c(=S)[nH]c1=O)c1ccccc1	·	-0.2	-16.2%	·	·
CC(C)[C@@]1(NC(=O)[C@@H]2C[C@H]3c4cccc5[nH]cc(c45)C[C@@H]3N(C)C2)O[C@]2(O)[C@H]3CCCN3C(=O)[C@H](Cc3ccccc3)N2C1=O	·	-0.4	·	·	·
NCC(O)c1cc(O)c(O)cc1F (stereo unspecified)	-28.4%	·	-12.8%	?	11.2µM*
COc1ccc2c(c1)NP(=S)(Oc1ccccc1)N2 (stereo unspecified)	?	-4.4	-21.7%	?	8.91µM*
COc1ccc2c(c1)CC[C@@H]1[C@@H]2CC[C@]2(C)[C@@H](NCCCCCCN3C(=O)C=CC3=O)CC[C@@H]12	-5.2%	·	·	0.6%	-12.4%
COc1cc(/C=N/NP(=S)(c2ccccc2)c2ccccc2)ccc1O	14.1µM*[quencher]	2.6	-13.3%	11.3%	?
O=c1[nH]c(=S)[nH]c(O)c1N=Nc1ccc2c(c1)OCCO2	-17.9%	0.3	?	-13.1%	2.24µM*
O=C(O[C@@H]1Cc2c(O)cc(O)cc2O[C@@H]1c1cc(O)c(O)c(O)c1)c1cc(O)c(O)c(O)c1	14.1µM*[quencher]	-6.3	·	?	12.6µM*
NCCCC[C@H](NC(=O)[C@H](Cc1ccccc1)NC(=O)[C@H](CCCN=C(N)N)NC(=O)[C@@H](N)Cc1ccc(O)cc1)C(N)=O	-4.5%	·	·	-2.7%	-1.6%
CCc1c(C)nc(N)nc1N1N=C1SCC(N)=O	-8.3%	0.5	-0.7%	-9.9%	-8.0%
CCCN1CCc2cccc3c2C1Cc1ccc(O)c(O)c1-3 (stereo unspecified)	17.8µM*[quencher]	·	·	31.6µM*	14.1µM*
Cc1cccc(N2CCc3c2nc2ccccc2c3N)c1	?	-33.9*!	?	8.9%	?
O=c1[nH]c(=S)n(-c2ccc(Br)cc2)c(O)c1C=Nc1ccc(N2CCOCC2)cc1	-21.8%	-1.2	31.6µM*	3.4%	25.1µM*
Cc1cccc(OCC(=O)Nc2cc(-c3ccccc3F)nn2-c2ccccc2)c1	-0.6%	·	-13.8%	?	-2.3%
Cn1c(O)c(/C=C/C=Nc2ccccc2)c(=O)n(C)c1=S	6.31µM*[fluorescent]	2.9	-10.4%	?	?
SMILES	Tau fluor cs	FBPA coupling cs	USP1 inh	Tau fibril FP	Tau ThT inhib
O=C(O)c1ccccc1N=Nc1c(O)[nH]c(=O)[nH]c1=O	9.5%	-5.2	-11.5%	4.9%	-4.1%
C=C1CC[C@H](O)C/C1=C/C=C1\CCC[C@]2(C)[C@@H]([C@H](C)CCCC(C)C)CC[C@@H]12	-22.4%	1.0	·	?	22.4µM*
O=C1Nc2ccccc2/C1=C/c1cnc[nH]1	-0.1%	-3.9	-10.1%	6.5%	?
COc1ccc2oc(=O)c(C(=O)NCCc3c(C)[nH]c4ccc(F)cc34)cc2c1	7.94µM*[quencher]	·	-27.3%	?	?
CC(C)NC(=O)N1CCCC2(CCN(C(=O)Oc3ccccc3)CC2)C1	·	-2.1	·	·	·
NCCCCC(NC(CCc1ccccc1)C(=O)O)C(=O)N1CCCC1C(=O)O (stereo unspecified)	-8.2%	5.4	·	?	-0.5%
c1ccc(N2CCN(c3ncnc4c3nc3n4CCCCC3)CC2)cc1	-15.1%	·	-27.4%	9.5%	?
CCC(C)C(=O)OC1C2CC3=C4CC(=O)OC(c5ccoc5)[C@]4(C)CCC3[C@@](C)(C2=O)C(CC(=O)OC)C1(C)C (stereo partly specified)	-17.7%	-1.6	·	?	?
CCCCCCCC/C=C\CCCCCCCC(=O)OC[C@@H](COP(O)(O)=S)OC	·	6.9	·	·	·
Cc1ccc(NC(=O)c2cnc3sc(N4CCOCC4)nn3c2=O)cc1N(C)C	-13.6%	·	-11.9%	-0.1%	?
CC1=NN(c2ccccc2)C(=O)C1=C(C)C	?	2.1	-23.6%	-9.1%	11.2µM*
Cc1cc(OC(=O)N(C)C)nn1C(=O)N(C)C	·	-0.7	·	·	·
O=[N+]([O-])c1ccc(N2CCCCCC2)c2ncccc12	-28.4%	-9.6	?	-3.9%	15.8µM*
CC(C)c1cc2c(c(O)c1O)[C@]1(C(=O)O)CCCC(C)(C)C1CC2 (stereo partly specified)	?	-14.9	·	?	28.2µM*
Cc1ccc(N=Nc2cc(C)ccc2N)cc1	17.8µM*[quencher]	-2.3	-17.0%	18.4%	11.2µM*
COC1C(O)C(C)O[C@H](OC2CC[C@@]3(C=O)C4CC[C@]5(C)C(C6=CC(=O)OC6)CC[C@@]5(O)C4CC[C@@H]3C2)C1O (stereo partly specified)	-0.8%	10.2	·	1.6%	-0.8%
CN1C(=O)C(=Cc2cc([N+](=O)[O-])ccc2N2CCCCC2)C(=O)N(C)C1=O	-5.9%	1.9	-3.1%	-3.1%	-11.1%
CNNC	-9.7%	-17.9	·	-16.0%	?
COc1cccc2c1C13CC[N+]4(CC5CC5)CO[C@]1(CCC(=O)C3)C4C2	-2.5%	·	·	-5.0%	-2.6%
Cc1ccc(-n2c(O)c(/C=C3/C(c4ccccc4)=Nc4ccccc43)c(=O)[nH]c2=O)cc1	?	3.1	-23.3%	?	12.6µM*
CC1=C(O)C(=O)[C@@H]2O[C@@H]2C1=O	?	·	·	20µM*	15.8µM*
COC1=CC23CCCN2CCc2cc4c(cc2C3C1O)OCO4 (stereo unspecified)	?	0.9	·	?	35.5µM*
